Experimental data as given in the supplement of paper PMC7380943.
Counter-ions that a name gives are not always drawn.

tested on: CLZ3 (HCA2 human fibroblast dual HR-NHEJ reporter); assay: NHEJ repair efficiency (GFP+ cells) relative to control (log10 fold); higher = more non-homologous end joining; details: 5 µM; doxycycline 0.5 ug/mL
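Note: compound given one day ahead of doxycycline, which switches on I-SceI endonuclease to cut the chromosomally integrated reporter and create DSBs.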

Structure (SMILES)	NHEJ repair efficiency (log10)
C[N+](C)(C)[C@H](Cc1c[nH]c2ccccc12)C(=O)[O-] [Hypaphorine]	0.0288
COc1cc2c(cc1OC)-c1cc3ccc(OC)c(OC)c3c[n+]1CC2 [Palmatine hydrochloride]	0.0374
CCCCC[C@H](O)CC(=O)CCc1ccc(O)c(OC)c1 [6-Gingerol]	-0.0809
C[C@H]1[C@H](OC(=O)CCC(=O)O)O[C@@H]2O[C@@]3(C)CC[C@H]4[C@H](C)CC[C@@H]1[C@@]24OO3 [Artesunate]	-0.0268
C/C=C/c1cc(OC)c2c(c1)C(C)C(c1ccc(O)c(OC)c1)O2 (stereo not given) [Dehydrodiisoeugenol]	-0.00267
O=c1c(O[C@@H]2O[C@H](CO)[C@@H](O)[C@H](O)[C@H]2O[C@@H]2O[C@H](CO)[C@@H](O)[C@H](O)[C@H]2O)c(-c2ccc(O)c(O)c2)oc2cc(O)cc(O)c12 [Baimaside]	0.0574
C[C@]12C[C@@H](O)[C@@H]3C[C@@]1(O[C@@H]1O[C@H](CO)[C@@H](O)[C@H](O)[C@H]1O)[C@@]3(COC(=O)c1ccccc1)C(=O)O2 [Albiflorin]	0.0446
C/C=C1\[C@H]2C=C(C)C[C@]1(N)c1ccc(=O)[nH]c1C2 [Huperzine-A]	0.0591
COc1ccc(/C=C/C(=O)O)cc1O [Isoferulic acid]	0.104
O=C(/C=C/c1ccc(O)c(O)c1)OC[C@H]1O[C@@H](OCCc2ccc(O)c(O)c2)[C@H](O)[C@@H](O)[C@@H]1O [Calceolarioside B]	-0.0242
O=C(O)c1ccccc1 [Benzoic Acid]	-0.0219
C[C@@H]1O[C@@H](Oc2cc(O)c3c(=O)c(O[C@@H]4O[C@@H](C)[C@H](O)[C@@H](O)[C@H]4O)c(-c4ccc(O)cc4)oc3c2)[C@H](O)[C@H](O)[C@H]1O [Kaempferitrin]	0.0262
OCc1ccccc1O[C@@H]1O[C@H](CO)[C@@H](O)[C@H](O)[C@H]1O [Salicoside]	-0.0463
O=C(O)c1cc(O)c2c(c1)C(=O)c1cccc(O)c1C2=O [Rhein]	0.0809
OC[C@H]1O[C@@H](Oc2c(O)cc(O)cc2/C=C/c2ccc(O)cc2)[C@H](O)[C@@H](O)[C@@H]1O [2,3,5,4'-Tetrahydroxy Stilbene 2-Ο-Β-D-Glucoside]	0.157
CC1(C)OC(=O)C=C[C@]2(C)[C@H]3CC[C@@]4(C)[C@H](c5ccoc5)OC(=O)[C@H]5O[C@]54[C@]3(C)C(=O)C[C@@H]12 [Obacunone]	-0.0357
C[C@H](CCC(=O)O)[C@H]1CC[C@H]2[C@@H]3C[C@H](O)[C@@H]4C[C@H](O)CC[C@]4(C)[C@H]3CC[C@]12C [Hyodesoxycholic acid]	-0.299
Cn1c(=O)c2c(ncn2CC(O)CO)n(C)c1=O (stereo not given) [Diprophylline]	0.137
CC1CCC(C(C)C)C(O)C1 (racemic) [dl-Menthol]	0.0823
C[C@@H]1CC[C@@]2(OC1)O[C@H]1C[C@H]3[C@@H]4CC=C5C[C@@H](O)C[C@@H](O)[C@]5(C)[C@H]4CC[C@]3(C)[C@H]1[C@@H]2C [Ruscogenin]	-0.0127

Structure (SMILES)	NHEJ repair efficiency (log10)
Cn1c(=O)c2c(ncn2CC2OCCO2)n(C)c1=O [Doxofylline]	0.101
CCCCCCCCCCCCCCCC(=O)OC [Methyl Palmitate]	0.0451
CC(C)=CCC[C@](C)(O[C@@H]1O[C@H](CO)[C@@H](O)[C@H](O)[C@H]1O)[C@H]1CC[C@]2(C)[C@@H]1[C@H](O)C[C@@H]1[C@@]3(C)CC[C@H](O)C(C)(C)[C@@H]3[C@@H](O[C@@H]3O[C@H](CO)[C@@H](O)[C@H](O)[C@H]3O[C@@H]3O[C@@H](C)[C@H](O)[C@@H](O)[C@H]3O)C[C@]12C [Ginsenoside Re]	-0.152
CC1(C)CC[C@]2(C(=O)O)CC[C@]3(C)C(=CC[C@@H]4[C@@]5(C)C[C@@H](O)[C@H](O)C(C)(C)[C@@H]5CC[C@]43C)[C@@H]2C1 [Maslinic Acid]	-0.0568
O=c1c2ccccc2nc2n1CCc1c-2[nH]c2ccccc12 [Rutecarpine]	-0.038
C/C=C1/[C@H](O[C@@H]2O[C@H](CO)[C@@H](O)[C@H](O)[C@H]2O)OC=C(C(=O)OC)[C@H]1CC(=O)OCCc1ccc(O)c(O)c1 [Oleuropein]	0.0183
CC1(C)CC[C@]2(C(=O)O)[C@H](O)C[C@]3(C)C(=CC[C@@H]4[C@@]5(C)CC[C@H](O)C(C)(C)[C@@H]5CC[C@]43C)[C@H]2C1 [Echinocystic acid]	-0.117
C[C@H]1O[C@@H](O[C@H]2CC[C@@]3(C)[C@@H](CC[C@]4(C)[C@@H]3C=CC3=C5CC(C)(C)CC[C@]5(CO)[C@H](O)C[C@]34C)[C@]2(C)CO)[C@H](O)[C@@H](O[C@@H]2O[C@H](CO)[C@@H](O)[C@H](O)[C@H]2O)[C@H]1O [Saikosaponin B2]	0.0489
C[C@@]12C[C@H](c3ccoc3)O[C@@]13C[C@H](OC3=O)[C@H]1[C@H]2C[C@@H]2C[C@H]1C(=O)O2 [Diosbulbin B]	-0.0688
COc1cc(-c2oc3cc(O)cc(O)c3c(=O)c2O[C@@H]2O[C@H](CO)[C@@H](O)[C@H](O)[C@H]2O[C@@H]2O[C@@H](C)[C@H](O)[C@@H](O)[C@H]2O)ccc1O [Isorhamnetin 3-O-Neohesperoside]	-0.0528
Cc1ccc(C(C)C)cc1 [p-Cymene]	0.065
COc1cc2c(c(OC)c1OC)-c1c(cc(OC)c(OC)c1OC)C[C@H](C)[C@H](C)C2 [Schisandrin A]	-0.121
COc1cccc(OC)c1C(=O)OCc1cc(O)ccc1O[C@@H]1O[C@H](CO)[C@@H](O)[C@H](O)[C@H]1O [Curculigoside]	0.0105
CC[C@H](C)[C@@H]1NC(=O)[C@@H]2CCCN2C(=O)[C@@H]2CCCN2C(=O)[C@@H]2CCCN2C(=O)[C@H](CC(C)C)NC(=O)CNC(=O)CNC(=O)[C@H](Cc2ccccc2)NC1=O [Heterophyllin B]	0.0424
C[C@H]1O[C@H](O[C@@H]2[C@@H](O)[C@H](OCCc3ccc(O)c(O)c3)O[C@H](CO[C@H]3OCC(O)(CO)[C@@H]3O)[C@H]2OC(=O)/C=C/c2ccc(O)c(O)c2)[C@@H](O)[C@@H](O)[C@@H]1O (stereo not given in full) [Forsythoside B]	0.0465
COc1cc2c(c(OC)c1OC)-c1c(cc3c(c1OC)OCO3)C[C@H](C)[C@@](C)(O)C2 [Schizandrol B]	-0.0319
COc1cc(/C=C/c2ccc(O)cc2)cc(OC)c1 [Pterostilbene]	0.127
C[C@@H]1O[C@@H](O[C@H]2[C@H](Oc3cc(O)c4c(c3)O[C@H](c3ccc(O)cc3)CC4=O)O[C@H](CO)[C@@H](O)[C@@H]2O)[C@H](O)[C@H](O)[C@H]1O [Naringin]	-0.127
Oc1cc(O)c2c(c1)O[C@H](c1ccc(O)c(O)c1)[C@H](O)C2 [Epicatechin (EC)]	-0.238
CCCOC(=O)c1cc(O)c(O)c(O)c1 [Propyl gallate]	-0.0069
